This passage reports Potency, activity change, negative = inhibition and activation results from PubChem BioAssay (NCATS).

Inconclusive results are not listed. Entries that show only a call come without a potency. A number with no mark means an inactive call. Calls of active or inactive are those of the source. Calls come from the whole dose curve; as a rule, active = well fitted curve in the direction sought with a large enough effect; inconclusive = small, poorly fitted or top-dose-only effect, or another doubt; inactive = no such curve, though single readings can be large; an effect the other way counts as inactive or inconclusive.

Sequence of Rap guanine nucleotide exchange factor 3 (Homo sapiens) (O95398 whole entry, looked up): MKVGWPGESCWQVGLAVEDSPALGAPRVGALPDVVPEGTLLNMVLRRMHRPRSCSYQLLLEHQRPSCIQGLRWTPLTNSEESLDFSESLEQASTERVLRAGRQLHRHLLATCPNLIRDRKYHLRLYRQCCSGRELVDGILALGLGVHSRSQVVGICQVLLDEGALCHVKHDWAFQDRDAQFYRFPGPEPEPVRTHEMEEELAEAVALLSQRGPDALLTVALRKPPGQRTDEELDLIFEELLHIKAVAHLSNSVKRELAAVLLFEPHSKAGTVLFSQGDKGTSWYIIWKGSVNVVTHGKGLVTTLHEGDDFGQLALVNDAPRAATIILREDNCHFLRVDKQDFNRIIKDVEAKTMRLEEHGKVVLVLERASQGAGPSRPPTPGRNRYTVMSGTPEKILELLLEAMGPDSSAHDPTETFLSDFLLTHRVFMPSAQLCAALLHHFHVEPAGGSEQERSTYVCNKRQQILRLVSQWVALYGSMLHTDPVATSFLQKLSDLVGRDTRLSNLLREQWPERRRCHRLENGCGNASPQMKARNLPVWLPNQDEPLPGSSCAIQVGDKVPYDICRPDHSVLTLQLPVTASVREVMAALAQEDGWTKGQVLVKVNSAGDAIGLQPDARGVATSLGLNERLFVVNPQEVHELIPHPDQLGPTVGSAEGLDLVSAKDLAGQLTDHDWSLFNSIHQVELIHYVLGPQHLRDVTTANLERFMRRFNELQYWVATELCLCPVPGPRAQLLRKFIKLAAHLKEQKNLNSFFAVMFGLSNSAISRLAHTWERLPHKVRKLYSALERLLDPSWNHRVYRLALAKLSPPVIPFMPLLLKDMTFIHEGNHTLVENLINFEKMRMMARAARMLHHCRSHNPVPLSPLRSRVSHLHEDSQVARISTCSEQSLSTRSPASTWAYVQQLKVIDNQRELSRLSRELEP

One test addresses Rap guanine nucleotide exchange factor 3 (Homo sapiens) (UniProt O95398). Briefly: Counterscreen qHTS for antagonist of cAMP-regulated guanine nucleotide exchange factor 3 (EPAC1) (AID 1645888).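 Note: fluorescence loss as bound BODIPY-GDP is released from Rap1B.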 The conditions noted are these: Rap1B-BODIPY-GDP nucleotide exchange, fluorescence; series mostly up to 154 µM. The procedure, abridged: (§1)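 Rap1B-BODIPY-GDP 250 nM + GDP 50 uM; cpds 7-pt, final 9.74 nM–152 uM (activator mode) or from 7.32 nM upwards (inhibitor mode); RT; FI 480/540 nm at 5 and 30 min, then ± cAMP, reread.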
`Fc1ccc2cnc(-c3ccccc3)c(-c3ccc(C(F)(F)F)cc3)c2c1`: the Potency result was “inactive”.
As to `COC(=O)c1cn(C(=O)c2ccccc2Cl)c2ccccc12`, the activity change, negative = inhibition was -1.26% [at 30.8 µM].
`NS(=O)(=O)c1ccc(N/N=C/c2ccc(C(=O)O)cc2)c([N+](=O)[O-])c1`: the Potency entry was “inactive”.
Same read-out and setting: to `O=C(O)CSc1nnc(COc2cccc3ccccc23)n1Cc1ccccc1` belongs “inactive”.
For the compound `CCOc1cc(/C=N/O)cc(Br)c1OCc1ccc(Cl)cc1`, the Potency entry was “inactive”.
Consider `COc1ccc(-c2nc(CCNS(=O)(=O)c3ccc4c(c3)OCCO4)cs2)cc1`, for which the Potency entry was “inactive”.
On to `Cn1c2ccccc2c2cc(/C=N/NC(=O)c3cc(O)cc(O)c3)ccc21`, for which the Potency result was “inactive”.
On the same count and under the same terms, as for `CC(C)CNC(=O)C1(C)CCCCCN1Cc1ccccc1-c1ccccc1` (stereo not given), the entry is “inactive”.
For the compound `Cc1cc(C)c2c(CN3CCC(C)CC3)cc(=O)oc2c1`, the activity change, negative = inhibition was 10.9% [at 30.8 µM].
In the case of `O=C(N/N=C/c1ccoc1)c1cc(O)cc(O)c1`, the Potency entry is “inactive”.
The same measure, in the same setting: to `C=C1SC(Nc2c(C)cccc2C)=NC12CCCCC2` belongs “inactive”.
Take `COc1cnc(N(C)C)nc1Sc1cccc(Cl)c1`: the activity change, negative = inhibition was -24.7% [at 30.8 µM].
As for `CCOc1cnc(-c2c(-c3ccccc3Cl)noc2C)o1`, the Potency entry is “inactive”.
Same read-out and setting: as for `O=C1[C@H](Cc2ccccc2)NCC=CC[C@@H](c2ccc(Cl)cc2)N1Cc1ccc(Cl)cc1`, the entry is “inactive”.
Consider `CC(=O)C1=C(O)C2(C)c3c(O)c(C)c(O)c(C(C)=O)c3OC2CC1=O` (stereo not given), for which the activity change, negative = inhibition was -6.21% [at 30.8 µM].
For `Cc1cc2c(N)cccc2nn1`, the Potency result was “inactive”.
Regarding `C[C@H](CO)N1C[C@H](C)[C@@H](CN(C)C)Oc2c(NS(=O)(=O)c3ccccc3)cccc2C1=O`, the Potency result is “inactive”.
For the compound `O=S(=O)(Nc1nccs1)c1ccc(Nc2nnc(-c3ccccc3)c3ccccc23)cc1`, the activity change, negative = inhibition is 3.85% [at 30.8 µM].
Turning to `O=C(O)c1cc(NN=C2c3ccccc3-c3ccccc32)ccc1Cl`, the Potency entry was “inactive”.
Still for that read-out and setting: as for `COc1cc(/C=C2\SC(=S)N(NC(=O)c3ccc(O)c(OC)c3)C2=O)ccc1O`, the entry is “inactive”.
On the same count and under the same terms, to `CC(C)=CCC[C@H](C)C[C@@H]1Cc2[nH][nH]c(=O)c2[C@H](c2ccc(F)cc2)O1` belongs “inactive”.
For the compound `O=C(CSc1n[nH]c(=O)[nH]c1=O)Nc1ccc2c(c1)C(=O)c1ccccc1C2=O`, the Potency result was “inactive”.
In the case of `Cc1ccc(C(=O)NNC(=O)c2ccccc2O)cc1S(=O)(=O)N1CCCCC1`, the Potency entry was “inactive”.
The same measure, in the same setting: to `CCCCN(CCCC)Cc1cc(=O)oc2cc(OC)ccc12` belongs “inactive”.
As for `CC(C)OP(=O)(OC(C)C)C1(NS(=O)(=O)c2ccc(Cl)cc2)C=C(Cl)C(=O)C(Cl)=C1`, the activity change, negative = inhibition is -5.74% [at 30.8 µM].
As to `Cc1ccc(N2CC(c3nc4ccccc4[nH]3)CC2=O)c(C)c1` (stereo not given), the Potency entry was “inactive”.
As to `CCCCN(CCCC)C1=Nc2ccccc2N/C1=C(/C#N)C(=O)OCC`, the Potency entry was “inactive”.
As for `O=C(O)c1ccc(COc2ccc3ccccc3c2/C=C2/NC(=O)N(Cc3ccc(F)cc3)C2=O)cc1`, the Potency entry was “inactive”.
For the compound `Cc1ccc(Nc2c([N+](=O)[O-])c(=O)oc3ccccc23)cc1C`, the Potency result was “inactive”.
Take `O=C1C(=Cc2cn(-c3ccccc3)nc2-c2ccc(OCc3ccc(Cl)cc3)cc2)SC(=S)N1CCS(=O)(=O)O`: the Potency result was “inactive”.
In the case of `C[C@@H]1CCCCCCCCC(=O)OCCN1C(=O)OC(C)(C)C`, the Potency result is “inactive”.
As for `Cc1cccc(OC(=O)Nc2ccc(C(=O)O)c(O)c2)c1`, the activity change, negative = inhibition was -25.7% [at 30.8 µM].
In the case of `Cc1ccc2oc(=O)c3cnn(CC(=O)NC4CCC(C)CC4)c3c2c1` (stereo not given), the Potency entry was “inactive”.
With `CCN(CC)S(=O)(=O)c1ccc2[nH]c(=O)cc(C(=O)Nc3ccc(C)c(S(=O)(=O)N(CC)CC)c3)c2c1`, the Potency result is “inactive”.
As for `O=C(COc1ccc(Cl)cc1Cl)c1ccc[nH]1`, the activity change, negative = inhibition was -17.9% [at 30.8 µM].
Consider `CCOC(=O)C1=C(C)NC(C)=C(C(=O)OCC)C1C(=O)OCC(=O)NCc1ccc(F)cc1`, for which the Potency result is “inactive”.
In the case of `CCc1c(C2(O)CCCCC2)[nH]c2c(C(=O)OC)cc(Cl)cc12`, the Potency entry is “inactive”.
As for `COc1ccc(/C=C/C(=O)c2ccccc2)c(OC)c1`, the activity change, negative = inhibition is -16.1% [at 30.8 µM].
Regarding `COC1=C/C(=C/c2c(N)n3nc(-c4ccc(C)cc4)sc3nc2=O)C=CC1=O`, the Potency entry is “inactive”.
The same measure, in the same setting: to `Cc1ccc2c(CC(=O)OCc3cc(=O)n4c(n3)sc3ccccc34)coc2c1` belongs “inactive”.

Another test has the same target. Kind of test: Counterscreen qHTS for agonist of cAMP-regulated guanine nucleotide exchange factor 3 (EPAC1) (AID 1645889). Note: nearly all actives have a fitted effect of over 40% in size. Note: potency is the fitted concentration of half-maximal effect. To be noted: EPAC1 Rap1B-BODIPY-GDP exchange, fluorescence; series mostly up to 154 µM. Put shortly: as §1
On to `Fc1ccc2cnc(-c3ccccc3)c(-c3ccc(C(F)(F)F)cc3)c2c1`, for which the Potency result was “inactive”.
On to `COC(=O)c1cn(C(=O)c2ccccc2Cl)c2ccccc12`, for which the activation is 20.7% [at 30.8 µM].
Regarding `NS(=O)(=O)c1ccc(N/N=C/c2ccc(C(=O)O)cc2)c([N+](=O)[O-])c1`, the Potency entry was “inactive”.
Same read-out and setting: as for `O=C(O)CSc1nnc(COc2cccc3ccccc23)n1Cc1ccccc1`, the entry is “inactive”; as for `CCOc1cc(/C=N/O)cc(Br)c1OCc1ccc(Cl)cc1`, “inactive”.
For the compound `COc1ccc(-c2nc(CCNS(=O)(=O)c3ccc4c(c3)OCCO4)cs2)cc1`, the Potency result was “inactive”.
Consider `Cn1c2ccccc2c2cc(/C=N/NC(=O)c3cc(O)cc(O)c3)ccc21`, for which the Potency entry was “inactive”.
For the compound `CC(C)CNC(=O)C1(C)CCCCCN1Cc1ccccc1-c1ccccc1` (stereo not given), the Potency entry is “inactive”.
On to `Cc1cc(C)c2c(CN3CCC(C)CC3)cc(=O)oc2c1`, for which the activation is 22% [at 30.8 µM].
Consider `O=C(N/N=C/c1ccoc1)c1cc(O)cc(O)c1`, for which the Potency entry is “inactive”.
For the compound `C=C1SC(Nc2c(C)cccc2C)=NC12CCCCC2`, the Potency entry is “inactive”.
With `COc1cnc(N(C)C)nc1Sc1cccc(Cl)c1`, the activation is -4.79% [at 30.8 µM].
As to `CCOc1cnc(-c2c(-c3ccccc3Cl)noc2C)o1`, the Potency entry is “inactive”.
With `O=C1[C@H](Cc2ccccc2)NCC=CC[C@@H](c2ccc(Cl)cc2)N1Cc1ccc(Cl)cc1`, the Potency result was “inactive”.
Turning to `CC(=O)C1=C(O)C2(C)c3c(O)c(C)c(O)c(C(C)=O)c3OC2CC1=O` (stereo not given), the activation was -4.12% [at 30.8 µM].
For the compound `Cc1cc2c(N)cccc2nn1`, the Potency entry was “inactive”.
On to `C[C@H](CO)N1C[C@H](C)[C@@H](CN(C)C)Oc2c(NS(=O)(=O)c3ccccc3)cccc2C1=O`, for which the Potency entry is “inactive”.
For `O=S(=O)(Nc1nccs1)c1ccc(Nc2nnc(-c3ccccc3)c3ccccc23)cc1`, the activation is 17.5% [at 30.8 µM].
On to `O=C(O)c1cc(NN=C2c3ccccc3-c3ccccc32)ccc1Cl`, for which the Potency entry is “inactive”.
Take `COc1cc(/C=C2\SC(=S)N(NC(=O)c3ccc(O)c(OC)c3)C2=O)ccc1O`: the Potency result is “inactive”.
Turning to `CC(C)=CCC[C@H](C)C[C@@H]1Cc2[nH][nH]c(=O)c2[C@H](c2ccc(F)cc2)O1`, the Potency result was “inactive”.
Regarding `O=C(CSc1n[nH]c(=O)[nH]c1=O)Nc1ccc2c(c1)C(=O)c1ccccc1C2=O`, the Potency result was “inactive”.
Regarding `Cc1ccc(C(=O)NNC(=O)c2ccccc2O)cc1S(=O)(=O)N1CCCCC1`, the Potency entry is “inactive”.
`CCCCN(CCCC)Cc1cc(=O)oc2cc(OC)ccc12`: the Potency entry is “inactive”.
With `CC(C)OP(=O)(OC(C)C)C1(NS(=O)(=O)c2ccc(Cl)cc2)C=C(Cl)C(=O)C(Cl)=C1`, the activation was 22.3% [at 30.8 µM].
For `Cc1ccc(N2CC(c3nc4ccccc4[nH]3)CC2=O)c(C)c1` (stereo not given), the Potency result is “inactive”.
In the case of `CCCCN(CCCC)C1=Nc2ccccc2N/C1=C(/C#N)C(=O)OCC`, the Potency entry is “inactive”.
As for `O=C(O)c1ccc(COc2ccc3ccccc3c2/C=C2/NC(=O)N(Cc3ccc(F)cc3)C2=O)cc1`, the Potency result was “inactive”.
As to `Cc1ccc(Nc2c([N+](=O)[O-])c(=O)oc3ccccc23)cc1C`, the Potency entry was “inactive”.
Consider `O=C1C(=Cc2cn(-c3ccccc3)nc2-c2ccc(OCc3ccc(Cl)cc3)cc2)SC(=S)N1CCS(=O)(=O)O`, for which the Potency is 50.1 µM (active).
The same measure, in the same setting: as for `C[C@@H]1CCCCCCCCC(=O)OCCN1C(=O)OC(C)(C)C`, the entry is “inactive”.
`Cc1cccc(OC(=O)Nc2ccc(C(=O)O)c(O)c2)c1`: the activation was -3.96% [at 30.8 µM].
As to `Cc1ccc2oc(=O)c3cnn(CC(=O)NC4CCC(C)CC4)c3c2c1` (stereo not given), the Potency result was “inactive”.
Take `CCN(CC)S(=O)(=O)c1ccc2[nH]c(=O)cc(C(=O)Nc3ccc(C)c(S(=O)(=O)N(CC)CC)c3)c2c1`: the Potency entry was “inactive”.
For the compound `O=C(COc1ccc(Cl)cc1Cl)c1ccc[nH]1`, the activation is 7.74% [at 30.8 µM].
`CCOC(=O)C1=C(C)NC(C)=C(C(=O)OCC)C1C(=O)OCC(=O)NCc1ccc(F)cc1`: the Potency result is “inactive”.
With `CCc1c(C2(O)CCCCC2)[nH]c2c(C(=O)OC)cc(Cl)cc12`, the Potency result was “inactive”.
Turning to `COc1ccc(/C=C/C(=O)c2ccccc2)c(OC)c1`, the activation is -1.52% [at 30.8 µM].
In the case of `COC1=C/C(=C/c2c(N)n3nc(-c4ccc(C)cc4)sc3nc2=O)C=CC1=O`, the Potency result was “inactive”.
Consider `Cc1ccc2c(CC(=O)OCc3cc(=O)n4c(n3)sc3ccccc34)coc2c1`, for which the Potency entry is “inactive”.
